Shown are actives, neighbours in structure and some others; about 2.2% of the full set was active somewhere.
GLP1R cytotox: cytotoxic in the GLP-1 receptor inverse agonist counter-screen; HEK293 cAMP-luciferase reporter cells, luminescence, 24 h; Potency, µM (doses to about 38.3 µM), usual class: inhibitors; 410,000 tested, 0.13% active; AID 624418;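 also: loss of luciferase light is scored as toxicity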
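Compound-treated cells are incubated 24 hr at 37 deg C under 5% CO2 after a 12 hour attachment period, then luciferase detection reagent is added and luminescence is measured following 12 min at room temperature; lowered signal indicates toxicity.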
CCT chaperon mod: cytosolic chaperonin activity modulation | purified chaperonin ATPase assay, HTRF ADP detection, 30 min | activity change, % (concentration not given with the values), hits read low | 360,000 tested, 0.3% active | AID 651819; in the data active = activity change below about -30%
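ATPase activity: ADP formed was measured by HTRF Transcreener (665/615 nm ratio) after 30 min at 37 deg C with 10 uM ATP. Compounds screened at one 76 uM concentration against 40 or 20 nM TRiC in Tris pH 7.4/KCl/MgCl2/DTT buffer.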
GLP1R inv ag: acts as inverse agonist at human GLP-1 receptor. HEK293 GLP-1R CRE-luciferase, luminescence, 24 h; GLP-1R form is constitutively active. Potency, µM (doses to about 38.3 µM), actives largely listed as inhibitors. 410,000 tested, 1.6% active; also: nearly all actives have a fitted effect of over 55% in size
Target sequence (P43220 whole entry, looked up): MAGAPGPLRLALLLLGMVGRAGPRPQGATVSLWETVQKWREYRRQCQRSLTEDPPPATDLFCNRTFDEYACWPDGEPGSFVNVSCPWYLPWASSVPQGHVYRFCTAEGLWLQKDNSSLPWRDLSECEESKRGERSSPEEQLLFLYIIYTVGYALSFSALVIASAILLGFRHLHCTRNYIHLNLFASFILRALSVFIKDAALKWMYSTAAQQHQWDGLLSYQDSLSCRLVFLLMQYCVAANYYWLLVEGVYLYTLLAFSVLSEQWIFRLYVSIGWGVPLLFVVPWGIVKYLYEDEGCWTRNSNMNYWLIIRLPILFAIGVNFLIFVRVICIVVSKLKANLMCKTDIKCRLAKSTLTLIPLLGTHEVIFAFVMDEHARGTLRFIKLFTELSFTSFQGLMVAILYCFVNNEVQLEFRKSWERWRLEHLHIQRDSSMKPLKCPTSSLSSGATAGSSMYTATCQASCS
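qHTS in 1536-well format: reporter HEK293 cells expressing constitutive GLP-1R activity in DMEM + 10% Nu serum, 24 hr with compounds at 37 deg C, luminescence read after 12 min with detection reagent.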
MmCpn inh: M. maripaludis TRiC chaperonin inhibition; purified Mm-Cpn ATPase, ADP Transcreener TR-FRET; Potency, µM (series often up to 76.9 µM), actives largely listed as inhibitors; 330,000 tested, 0.031% active; AID 504842; also: nearly all actives have a fitted effect of over 80% in size
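ATP (10 uM final) was added to archaeal chaperonin (25 nM final) after 10 min exposure to test compound at 37°C; after 30 min further incubation, ADP was detected by competitive TR-FRET.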
uPA generation: blocks generation of uPA at the cell surface. Potency, µM (top dose mostly 38.3 µM), usual class: inhibitors. 330,000 tested, 0.31% active. cell surface uPA generation assay, qHTS; active = well fitted inhibition curve with a large enough effect; inconclusive = small, poorly fitted or top-dose-only effect; inactive = no such curve, though single readings can be large or run the other way; tested in mouse RAW 264.7 cells; also: nearly all actives have a fitted effect of over 55% in size
GLP1R ag: activates the human GLP-1 receptor; 380,000 tested, 0.007% active; HEK293 GLP-1R CRE-luciferase, luminescence, 4-6 h; cells express a hypersensitive GLP-1R form; P43220; Potency, µM (titrated, usually from 45.6 µM), actives largely listed as activators
Numbers stand for hits; i = inactive; ? = inconclusive; nt = not tested or not shown; [ ] = remark or other dose. Unless noted, calls follow the shape of the dose curve; as a rule, active = well fitted curve in the direction sought with a large enough effect; inconclusive = small, poorly fitted or top-dose-only effect, or another doubt; inactive = no such curve, though single readings can be large; an effect the other way counts as inactive or inconclusive.

SMILES | GLP1R cytotox | CCT chaperon mod | GLP1R inv ag | MmCpn inh | uPA generation | GLP1R ag
CCCN(C(=O)CCc1nc(-c2ccc(C)cc2)no1)c1ccc(OCC)cc1 | i | nt | 11.2µM | nt | nt | nt
COc1ccc(OC)c(CNC(=O)Cc2ccc(NC(=O)N3CCCCc4ccccc43)cc2)c1 | i | nt | i | nt | nt | nt
O=C(N/N=C/c1ccc([N+](=O)[O-])o1)c1cc2ccccc2o1 | i | i | i | i | 2.5µM | i
CCC1CN(C(=O)Nc2ccccc2C(F)(F)F)c2ccccc2S1 (stereo not drawn) | i | nt | i | nt | nt | nt
c1ccc(COc2ncnc3c2ncn3CCCNCC(c2ccccc2)c2ccccc2)cc1 | 11µM | i | ? | nt | nt | i
CCN(CC)C(=O)c1sc2c(c1C)c(=O)n(-c1ccc(C)c(C)c1)c(=O)n2Cc1cccc(Cl)c1 | i | nt | 5µM | nt | nt | nt
O=C(Cn1cc(/C=C\[N+](=O)[O-])c2ccccc21)Nc1ccccc1 | ? | i | 7.08µM | i | i | i
C=C(C1=CCN(S(=O)C(C)(C)C)[C@H]1CCO)c1ccccc1 (stereo partly drawn) | i | i | 11µM | nt | i | i
O=C(N/N=C/c1cccc(Oc2ccccc2)c1)c1cccc(Br)c1 | i | i | 8.9µM | i | i | i
COc1ccc(C(O)(CCC(C)C)C(CN2CCOCC2)c2ccc(Cl)cc2)cc1 (stereo not drawn) | ? | i | ? | i | i | i
Cc1cc(C(=O)CSc2nc(N)cc(=O)[nH]2)c(C)n1CC1CCCO1 (stereo not drawn) | i | i | i | i | i | i
NS(=O)(=O)c1ccc(CNC(=O)c2cc(-c3ccccn3)nc3ccc(Cl)cc23)cc1 | i[7.66 µM] | -55 | i[7.66 µM] | ? | i | i
COC(=O)c1c(-c2cccs2)csc1NC(=O)COc1ccc(C(C)C)cc1 | i | nt | i | nt | nt | nt
O=C(CN1C(=O)C2(SCC(=O)N2c2cccc(F)c2)c2ccccc21)NCc1ccccc1Cl (stereo not drawn) | i | nt | 8.9µM | nt | nt | i
CCOCCc1nn2c(=O)cc(COC(=O)c3ccccc3NC(=O)C3CCCCC3)nc2s1 | i | nt | i | nt | nt | nt
CN(C)c1ccc(C(=S)N2CCN(Cc3ccccc3)CC2)cc1 | i | i | 11µM | i | i | i
OCOCCCn1c(C2CCCN2c2nc(-c3ccc(F)cc3)cs2)nc2cc(Cl)c(N3CCCCC3)cc21 (stereo not drawn) | i | i | 7.9µM | nt | i | i
COc1ccc(Cl)cc1C(=O)CSc1nnnn1C1CCCC1 | i | i | i | i | i | ?
CO/N=C\CC(=O)Nc1ccc(Cl)c(Cl)c1 | i | i | 3.16µM | i | i | i
Cc1ccc(-n2nnnc2SCC(=O)NC2CCCc3ccccc32)c(C)c1 (stereo not drawn) | i | i | 10µM | i | i | i
COc1ccc(N(CC(=O)NC2CC3CCC2C3)S(=O)(=O)c2ccc(C)cc2)cc1OC (stereo not drawn) | i | i | i | i | i | i
S=C(NCCN(C1CCCCC1)C1CCCC1)Nc1cccc(Cl)c1 | ? | i | ? | i | i | i
CCOC(=O)C1C(=O)CC(C)(O)C(C(=O)OCC)C1c1ccc(OC)cc1 (stereo not drawn) | i | -32 | i | nt | i | i
Clc1cccc(-c2nc(NCCCN3CCOCC3)c3ccccc3n2)c1 | i | i | 10µM | i | i | i
S=C(NCc1cccs1)Nc1cc(Cl)cc(Cl)c1 | ? | i | 8.9µM | i | i | i
SMILES | GLP1R cytotox | CCT chaperon mod | GLP1R inv ag | MmCpn inh | uPA generation | GLP1R ag
NCCc1nc2cccnc2n1-c1ccccc1 | i | nt | i | nt | nt | nt
Cc1cc(CC(=O)O)c(C)n1-c1ccc(Cl)cc1 | nt | nt | nt | nt | nt | i
CCOC(=O)c1cc(S(=O)(=O)N2CCN(c3cc(Cl)ccc3C)CC2)[nH]n1 | i | nt | i | nt | nt | nt
CCCCn1c(C23CC4CC(CC(C4)C2)C3)n[nH]c1=S | i | i | 7.1µM | i | i | i
O=C1NC(=O)C2C3C=CC(C3)C12 (stereo not drawn) | nt | nt | nt | nt | nt | i
COc1c(C)cc(S(=O)(=O)Nc2cccc(-c3ccc(N4CCOCC4)nn3)c2)c(C)c1C | i | nt | ? | nt | nt | nt
Cc1ccccc1CNC(=O)c1cc2cccc3c2n1CC(C)S3 (stereo not drawn) | i | nt | 10µM | nt | nt | nt
CCOc1ccc(CN2CCN(Cc3ccc4c(c3)c3ccccc3n4CC)CC2)cc1 | i | nt | 6.31µM | nt | nt | nt
CCCC1=Nc2cc(C(=O)NCc3ccccc3)ccc2Sc2ccccc21 | i | nt | 3.98µM | nt | nt | nt
CCNC(=S)N/N=C(\C)c1cc2ccccc2o1 | ? | i | 4.47µM | i | i | i
CCCCOc1ccc(C(=O)Nc2ccc3c(c2)CCCN3C(=O)c2cccs2)cc1 | i | nt | ? | nt | nt | nt
COc1ccc(/C=N/OCC(=O)NCC(C)C)c(OC)c1 | i | i | i | i | i | i
CCOc1ccc(N(CC)C(=O)CCc2nc(-c3ccccc3F)no2)cc1 | i | nt | ? | nt | nt | nt
NS(=O)(=O)c1ccc(NC(=S)NCc2ccc(Cl)cc2)cc1 | i | i | 4µM | i | i | i
CCn1cc(C(=O)N2CCN(c3ccc(F)cc3)CC2)c(=O)c2cc(S(=O)(=O)N3CCOCC3)ccc21 | i | nt | i | nt | nt | i
O=C(/C=C/NNC(=O)c1ccccc1)c1ccc([N+](=O)[O-])cc1 | 4µM | i | ? | i | i | i
O=[N+]([O-])c1ccc(/C=C/c2ccc3ccccc3n2)cc1 | i | i | 10µM | i | i | i
Fc1cc(Br)ccc1Nc1c2c(nc3nc(-c4cccs4)nn13)CCCC2 | i | nt | i | nt | nt | nt
O=C(CN1c2ccccc2Sc2ccccc21)NNC(=O)Nc1cccc(Cl)c1 | ? | i | 3.55µM | i | i | i
CCOC(=O)N1CCN(C(=O)CNC(=O)c2ccc(Br)o2)CC1 | i | -53 | i | i | i | i
CCOc1ccc(C(=O)Nc2nnc(SCC(=O)NCC3CCCO3)s2)cc1 (stereo not drawn) | i | i | 2µM | i | ? | i
CCC1CN(C(=O)N2CCC(C(=O)NCCc3ccc(OC)cc3OC)CC2)c2cc(C)ccc2O1 (stereo not drawn) | i | nt | i | nt | nt | nt
O=C1OC(c2ccccc2)(c2ccc(O)cc2)c2ccccc21 (stereo not drawn) | i | i | ? | nt | i | i
CC(C)N(C(=O)c1ccc2nc(-c3ccccc3)c(-c3ccccc3)nc2c1)C(C)C | i | i | ? | i | i | i
COc1ccccc1NC(=O)c1c(Nc2ccccc2C)sc(C(=O)Nc2cccc(Cl)c2)c1N | ? | i | 4.47µM | i | i | i
CN1CCN(c2nc3c(c(=O)[nH]c(=O)n3C)n2Cc2ccc([N+](=O)[O-])cc2)CC1 | i | -76.1 | i | i | i | i
Cc1cccc(-n2c(SCC(=O)Nc3ccc(C)c(C)c3)nc3n[nH]c(C)c3c2=N)c1 | i | nt | i | nt | nt | nt

Compound activity as filed in PubChem.
